Hits are enriched below; roughly 4% of the tested compounds scored in any of these assays.
BoNT-F LC inh – blocks Botulinum neurotoxin F light chain protease; Multiplex microsphere protease cleavage assay, flow cytometry; inhibition, % at 10 µM; hit rate 0.22% among 360,000; in the data active = inhibition above about 35%, passing the limit was not always enough; inconclusive = no clear call, values can overlap the other calls; also: plate controls were buffer without enzyme for full effect and enzyme alone for no effect
Autofluor counter – compound fluorescence in toxin protease inhibitor counterscreen; compound autofluorescence counterscreen, microsphere flow cytometry; hits give high values; fluorescence intensity (concentration not given with the values); hit rate 3.1% among 360,000; AID 624483; in the data active = fluorescence intensity above about 16000; inconclusive = no clear call, values can overlap the other calls
MazEF act – increases E. coli MazEF RNase cleavage of RNA; FAM/BHQ RNA-DNA oligo cleavage fluorescence, 5 h; activation, % at 20 µM; hit rate 0.32% among 350,000; in the data active = activation above about 50%
Target sequence (P0AE70 whole entry, looked up): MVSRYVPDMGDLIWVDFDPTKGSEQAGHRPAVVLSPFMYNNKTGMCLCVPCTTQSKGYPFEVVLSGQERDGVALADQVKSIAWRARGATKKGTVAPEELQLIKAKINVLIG
Anthrax LF prot – blocks Bacillus anthracis lethal factor protease | AID 588501 | multiplex microsphere protease cleavage assay, LF | inhibition, % at 10 µM | hit rate 0.12% among 360,000; also: plate controls were buffer without enzyme for full effect and enzyme alone for no effect
VHR inh abs – inhibitors of human VHR1 phosphatase (DUSP3); P51452; recombinant VHR phosphatase, pNPP absorbance; inhibition, % at 13.3 µM; hit rate 0.52% among 290,000; AID 1654; in the data active = inhibition above about 50%
Target sequence (P51452 whole entry, looked up): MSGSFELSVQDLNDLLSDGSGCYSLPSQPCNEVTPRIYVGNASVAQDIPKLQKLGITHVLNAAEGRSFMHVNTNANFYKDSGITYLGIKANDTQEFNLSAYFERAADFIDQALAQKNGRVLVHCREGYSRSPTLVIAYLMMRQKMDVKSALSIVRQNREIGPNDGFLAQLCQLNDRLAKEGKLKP
BoNT A protease – blocks Botulinum neurotoxin A light chain protease; multiplex microsphere protease substrate cleavage, flow cytometry; inhibition, % at 10 µM; hit rate 0.17% among 360,000; also: plate controls were buffer without enzyme for full effect and enzyme alone for no effect
Starred values were filed as active, the others as inactive; ? = inconclusive; nt = no result shown; + = active, no number. Rule as the data show it, unless noted: active = inhibition above about 30%; inconclusive = no clear call, values can overlap the other calls; inactive = below that.

SMILES | BoNT-F LC inh | Autofluor counter | MazEF act | Anthrax LF prot | VHR inh abs | BoNT A protease
Oc1ccc(Cl)cc1C1=Nc2ccccc2N=C(c2ccco2)C1 | -3 | 11307 | 113* | 1 | -4 | 1
O=C(NCc1cccs1)N[C@@H](Cc1ccccc1)C(=O)O | 3 | 10498 | 3 | 2 | -6 | 1
COc1ccc(C2C(C(C)=O)=C(O)C(=O)N2c2cccnc2)c(OC)c1 (centres undefined) | -2 | 16553* | 1 | -4 | 33 | -1
COc1ccccc1-n1c(C)nnc1SCC(=O)Nc1cc(C)cc(C)c1 | 0 | 23628* | 3 | -2 | 0 | 0
COc1ccc(OC)c(NS(=O)(=O)c2ccc(Br)s2)c1 | nt | nt | nt | nt | 2 | nt
COc1ccc(OC)c(/C=C2\N=C(c3ccccc3)OC2=O)c1 | 15 | 4261 | + | 2 | -12 | 8
CCOC(=O)N1CCC(NC(=O)C2CCCN(c3nc4ccccc4o3)C2)CC1 (centres undefined) | -5 | 25111* | 3 | 2 | 14 | -3
CCOc1cc(NS(=O)(=O)c2ccc(OC)cc2)c(OCC)cc1NC(=O)c1ccco1 | -2 | 22748* | -3 | -2 | 5 | 0
CCC(NCc1cccnc1)c1ccc(OC)c(OC)c1 (centres undefined) | ? | 3110 | 8 | 4 | nt | 1
CC1(C)Cc2nc(-c3ccccc3)nc(SCC(=O)N3CCOCC3)c2CO1 | -4 | 5798 | 4 | -1 | 39 | 0
CCc1sc(C(=O)Nc2ccsc2C(=O)OC)cc1Br | -4 | 16369* | 2 | -4 | 32 | 0
COc1nc(Nc2cccc(C)c2)nc(N2CCCCC2)n1 | -4 | 9006 | 3 | -11 | 43 | 0
Nc1c(C(=O)c2ccccc2)oc2ccccc12 | 7 | 3626 | 8 | -2 | 12 | -1
CNc1ccccc1C(C)(C)c1ccn[nH]1 | -6 | 4588 | -15 | -2 | 7 | 0
Cc1ccn(-c2ccc([N+](=O)[O-])cc2)n1 | -1 | 20585* | -6 | -2 | 12 | 0
CC(C(=O)OCC(=O)c1ccccc1)N1C(=O)C2C3CCC(C3)C2C1=O (centres undefined) | 0 | 4314 | -4 | -4 | 54* | 0
CC(=O)Nc1cc(Cl)c(N=Cc2ccc(O)cc2O)cc1Cl | -4 | 2360 | 106* | 0 | 24 | 1
Cc1nc2cc(C)c(C)cc2o1 | -10 | 3045 | -1 | -1 | nt | 0
CC(C)CCNc1nnnc2c1sc1nc(N3CCOCC3)c3c(c12)CC(C)(C)SC3 | -5 | 3759 | 4 | 0 | 16 | 3
COc1ccc(-c2nc(C#N)c(NCc3ccccc3Cl)o2)cc1OC | -2 | 9497 | 5 | 4 | 4 | 1
C=C(C)C1CC=C(C)/C(=N/NC(=O)COc2cccc(C)c2)C1 (centres undefined) | -8 | 17668* | 3 | -3 | -1 | -3
COc1ccc(S(=O)(=O)N2CCN(Cc3cc4c(cc3Br)OCCO4)CC2)cc1 | -1 | 3053 | 2 | -5 | nt | -1
COC(=O)CCN(C(=O)c1cc(OC)c(OC)c(OC)c1)c1ccccn1 | 0 | 9869 | 1 | 1 | 37 | 1
O=C1CCCC(O)=C1C(C#Cc1ccccc1)C1=C(O)CCCC1=O | -7 | 17723* | 0 | 1 | 8 | -4
COC(=O)[C@H](CC(C)C)NC(=O)Nc1ccc2c(c1)OCCO2 | -1 | 22561* | 0 | 1 | 36 | -1
SMILES | BoNT-F LC inh | Autofluor counter | MazEF act | Anthrax LF prot | VHR inh abs | BoNT A protease
COc1cc(/C=C2/C(=N)N3C=CSC3=NC2=O)ccc1OCCCOc1c(C)cccc1C | -15 | 7192 | 0 | -1 | 20 | 2
CCn1c(O)c(/C=N/N=C2CCCC2)c2ccc(C3=NNC(=O)CC3)cc21 | -7 | 23877* | 0 | -4 | -11 | -4
Cn1cc(CCC(=O)N2CCC3(CC2)OCCO3)c2ccccc21 | -2 | 23713* | -2 | 1 | 49 | 1
CN(C(=O)COC(=O)COc1ccccc1F)C1CCS(=O)(=O)C1 (centres undefined) | 38* | 5902 | 7 | -12 | -5 | -4
CCN(CC)c1ccc(/C=N/N2CCN(c3ccccc3OC)CC2)cc1 | 12 | 3629 | 0 | -11 | 49 | -3
CCCC(=O)Nc1nn(CC)c2nc3ccc(C)cc3cc12 | 16 | 4240 | 7 | 6 | 32 | -2
CN1CCN(c2cc(N3CCCC3)c([N+](=O)[O-])cc2F)CC1 | -2 | 4028 | 8 | 3 | 25 | 1
Cc1ccc(S(=O)(=O)n2ccc(-c3ccc(OCc4c(F)cccc4Cl)cc3)n2)cc1 | -9 | 4622 | -2 | -2 | 53* | -1
CC1CN(C(=O)c2cc3cc([N+](=O)[O-])ccc3oc2=O)CC(C)O1 (centres undefined) | 1 | 5503 | 9 | 5 | 12 | -2
COc1cccc(/C=C2\SC(=S)N(C(C(=O)O)c3ccccc3)C2=O)c1OC (centres undefined) | -3 | 4308 | -1 | -4 | 1 | -1
NC(=O)C1(N2CCCCC2)CCN(Cc2ccc(F)cc2)CC1 | -2 | 21961* | -1 | 1 | -23 | -5
Cc1cccc2[nH]c3c(N4CCN(C(=O)c5ccco5)CC4)ncnc3c12 | -8 | 24618* | 15 | -3 | 39 | -3
Cc1ccc2c(c1)N(Cc1ccncc1)C(=O)C(C)O2 (centres undefined) | 2 | 22957* | 10 | -3 | 32 | 2
Cc1cc2nc(N3CCN(C(=O)c4ccco4)CC3)sc2cc1C | -7 | ? | 3 | -3 | nt | 1
CCN1CCCC1CN(Cc1cc2c(C)cc(C)cc2[nH]c1=O)C(=O)NC1CCCCC1 (centres undefined) | 27 | 6635 | 59* | 8 | 0 | 3
CCOC(=O)CSC1=C(C#N)C(c2ccccc2OCC)C(C#N)C(=O)N1 (centres undefined) | 2 | 7721 | 1 | 2 | 8 | 3
O=C(COC(=O)c1cnccn1)c1ccc2c(c1)CCCC2 | 2 | 20610* | 3 | -5 | -9 | 2
O=S(=O)(c1ccc(F)cc1)c1nc(-c2ccccc2F)oc1N1CCCCC1 | 3 | 20089* | -6 | -6 | 19 | ?
C=CCN1C(=O)[C@@H]2Cc3c([nH]c4ccccc34)C(c3cc(OC)c(OC)c(OC)c3)N2C1=S (some centres undefined) | -13 | 3286 | -94 | 2 | 1 | 0
COc1ccc(/C=C/C(=O)c2ccc[nH]2)cc1OC | 0 | 16560* | 2 | -1 | 14 | 0
COc1ccc(-c2nc(-c3ccccc3)c(-c3cc([N+](=O)[O-])ccc3C)[nH]2)cc1O | -3 | 3066 | 6 | -5 | 16 | 0
O=C(OCc1ccccc1)Oc1cncc(C(=O)O)c1 | -5 | 16938* | -6 | -6 | 7 | -3
O=[N+]([O-])c1cc(S(=O)(=O)Oc2ccccc2)ccc1Cl | 2 | 5659 | -28 | -3 | nt | 0
CCOC(=O)Cn1nnc(-c2ccc(OCC(C)C)cc2)n1 | -11 | ? | 1 | 26 | 7 | -2
COc1ccccc1Nc1nc2c(C)cccc2cc1C#N | 1 | 16724* | 98* | -1 | 21 | 0
COc1ccccc1Nc1nc2cc(C)ccc2cc1C#N | 2 | 4162 | 5 | -7 | 22 | -1
CN(C)c1cc(-c2ccc([N+](=O)[O-])cc2)oc(=O)c1Cl | nt | nt | 54* | nt | -10 | nt

Assay outcomes: PubChem BioAssay, several laboratories
